NPR1 antag: human Npr1 receptor antagonism; P16066; Potency, µM (series often up to 46.3 µM), hits mostly inhibitors; AID 1347048; HEK293 hNpr1 GloSensor cGMP, ANP-stimulated luminescence; 1.6% of 76,000 active; calls by dose curve; also: nearly all actives have a fitted effect of over 60% in size
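HEK293 cells stably expressing human Npr1 and cGMP GloSensor pGS-40F, loaded 2 h with 2% GloSensor reagent, given compound 30 min at room temperature. Luminescence read before and 20 min after 0.1 nM hNppA.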
GPT2 inh: blocks human glutamate pyruvate transaminase 2; Q8TD30; Recombinant GPT2, coupled pyruvate oxidase/HRP Amplex Red fluorescence; Potency, µM (doses to about 57.7 µM), hits mostly inhibitors; 0.25% of 100,000 active; AID 1671188; also: nearly all actives have a fitted effect of over 60% in size
Target sequence (Q8TD30 whole entry, looked up): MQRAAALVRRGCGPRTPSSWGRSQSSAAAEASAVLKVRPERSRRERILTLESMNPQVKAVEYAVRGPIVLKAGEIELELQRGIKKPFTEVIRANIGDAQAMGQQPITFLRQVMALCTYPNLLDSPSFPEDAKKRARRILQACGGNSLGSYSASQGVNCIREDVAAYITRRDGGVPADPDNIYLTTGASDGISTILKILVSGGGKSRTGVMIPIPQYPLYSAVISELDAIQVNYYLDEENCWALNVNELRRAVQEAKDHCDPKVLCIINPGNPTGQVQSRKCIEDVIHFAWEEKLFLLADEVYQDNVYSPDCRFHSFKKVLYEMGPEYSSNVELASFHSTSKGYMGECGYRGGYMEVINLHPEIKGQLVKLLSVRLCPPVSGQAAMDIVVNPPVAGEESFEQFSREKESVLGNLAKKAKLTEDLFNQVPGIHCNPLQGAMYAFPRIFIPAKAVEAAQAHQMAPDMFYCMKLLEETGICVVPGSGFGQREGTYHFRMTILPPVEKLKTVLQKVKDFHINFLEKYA
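Fluorescence of coupled pyruvate oxidase/HRP/Amplex Red system (50uM Amplex, 30 min, dark) reports pyruvate formed by GPT2. Enzyme reaction: 10ng/uL GPT2, 2mM L-alanine, 250uM a-KG, 30 min room temperature, pH 7.5; 50uM AOA control.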
Luciferase inh: blocks purified firefly luciferase enzyme activity; P08659; purified P. pyralis luciferase, luminescence, biochemical; Potency, µM (top dose mostly 115 µM), actives largely listed as inhibitors; 2.5% of 76,000 active; also: nearly all actives have a fitted effect of over 65% in size
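Luminescence read by CCD imager after adding enzyme (10nM final) to wells holding compound, titrated in qHTS. Substrates 10uM each D-luciferin and ATP; buffer 50mM Tris acetate pH 7.5, 10mM Mg acetate, Tween-20, BSA.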
HEK cytotox: HEK 293 cell cytotoxicity. HEK 293 viability, ATP luminescence (CellTiter-Glo), 48-72 h. Potency, µM (series often up to 115 µM), usual class: inhibitors. 6.6% of 94,000 active; also: nearly all actives have a fitted effect of over 60% in size
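HEK 293 cells seeded at 250 cells/well were exposed to compound for 48 or 72 hr at 37 degree Celsius. Viability taken as ATP content by CellTiter-Glo luminescence.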
3T3 cytotox: NIH 3T3 cell cytotoxicity; NIH 3T3 viability, CellTiter-Glo ATP luminescence, 48-72 h; Potency, µM (top dose mostly 96.7 µM), usual class: inhibitors; 4.3% of 94,000 active; AID 1345082; also: nearly all actives have a fitted effect of over 55% in size
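Cytotoxicity was measured by CellTiter-Glo ATP luminescence after 48 or 72 h compound exposure at 37 °C. Mouse NIH 3T3 fibroblasts were seeded at 400 cells/well and dosed by 23 nL pin transfer.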
A number is an active result; 0 = inactive; ? = inconclusive; - = not tested or not shown; ! = repeats disagree. Compounds with a hit are over-represented: about 10% of the library has one in this group of screens. Unless noted, calls follow the shape of the dose curve; as a rule, active = well fitted curve in the direction sought with a large enough effect; inconclusive = small, poorly fitted or top-dose-only effect, or another doubt; inactive = no such curve, though single readings can be large; an effect the other way counts as inactive or inconclusive.

SMILES | NPR1 antag | GPT2 inh | Luciferase inh | HEK cytotox | 3T3 cytotox
O=C(N[C@@H]1CCC[C@@H]1C(=O)N1CCN(c2ccccn2)CC1)c1ccncc1 | 0 | 0 | 0 | 0 | 0
Cc1ccsc1C(=O)N1CCOc2ccc(CN3CCc4ccccc4C3)cc2C1 | 0 | 0 | 0 | 35µM | ?
Cc1cc(Cn2cc3c4c(cccc42)[C@H](CC(C)C)N[C@H](C(=O)NCc2cncn2C)C3)no1 | 0 | ? | 0 | ? | 0
COc1ncccc1-c1cc(C2=CCOCC2)c2cncn2c1 | 0 | 0 | 0 | 0 | ?
C=CCCOC(=O)N1C[C@@H](C(=O)OCC)[C@@H]2Oc3cc(OC)ccc3[C@@H]21 | - | - | - | 0 | ?
O=C1COc2ccc(OCc3ccccc3)nc2CN1CCOc1ccccc1 | ? | 0 | 0 | 89.1µM | ?
O=C(NC1CCCN(c2ccnc3ccnn23)C1)c1cccc(Cl)c1 (stereo not given) | - | 0 | - | ? | ?
Cn1cc(-c2cnc(Nc3ccncc3)c3c2CCO3)cn1 | 0 | 0 | 0 | ? | 89µM
Cc1cc(-c2ccnc(-c3nnc(C)n3CCN3CCOCC3)c2)ccn1 | 0 | 0 | 0 | 0 | 89.1µM
O=C(NC1CCN(c2ccnc3ccnn23)C1)c1ccc(C(F)(F)F)cc1 (stereo not given) | - | 0 | - | ? | ?
COc1cncc(CN2CCC3(CC2)COCCN3C(=O)OCc2ccccc2)c1 | 0 | 0 | 0 | ? | 0
CC1=C[C@@H](CNS(=O)(=O)c2ccc(C#N)cc2)[C@H](C(C)C)C[C@H]1Cc1nnc(-c2ccncc2)o1 | 0 | 0 | 0 | ? | ?
COc1ccc(-c2ccc(C(=O)N[C@@H]3COCC[C@H]3OC)o2)cc1 | 0 | 0 | 35.5µM | 0 | 0
O=C(NCc1ccco1)c1ccc2c(c1)n(Cc1ccc(F)cc1)c(=O)c1ccnn12 | 0 | 0 | 0 | ? | 22.4µM
Cc1cccc(CNC(=O)c2noc(-c3ccc4c(c3)OCO4)n2)c1 | 0 | 0 | ? | ? | ?
Cc1cc(C)n(Cc2ccc(C(=O)N3CCC(c4noc(-c5cccnc5)n4)C3)o2)n1 (stereo not given) | 0 | 0 | 0 | 0 | 0
O=C(NCc1ccccc1)c1ccccc1OC1CN(Cc2cccc(C(F)(F)F)c2)C1 | - | 0 | - | 25.1µM | 12.6µM
COc1ccc(-c2cc(C(=O)NCc3cccc(C(F)(F)F)c3)c3cnn(C)c3n2)cc1 | - | 0 | - | 35.5µM | 31.6µM
COc1ccc(-n2nc(C)c([C@@H]3C=C[C@@H](NCc4ccc(F)cc4)C3)c2C)cc1 | ? | 0 | 25µM | 28µM | 32µM
CN1C[C@@H]2C[C@@H](C(N)=O)N(C(=O)OCC(C)(C)C)c3cccc(c32)C1=O | - | 0 | - | 0 | ?
Cn1ncc2c(C(=O)NCC3CC3)cc(-c3ccsc3)nc21 | - | 0 | - | ? | 89.1µM
COC(=O)[C@@H]1Cc2c([nH]c3ccccc23)[C@@H]2C[C@@H](NCCNC(C)=O)C[C@@H](c3cccc(Cl)c3)N12 | 0 | 0 | 0 | 32µM | 28µM
COc1ccc(-c2cn3cc(C(=O)NCc4cccc(C(F)(F)F)c4)nc3s2)cc1 | - | ? | - | 35µM | ?
Cn1cc(C(=O)NCC2CN(Cc3cccc(OC(F)(F)F)c3)CC23CN(c2ccccc2)C3)cn1 (stereo not given) | ? | 0 | 0 | ? | ?
O=C(O)CCCC(=O)N1Cc2ccccc2CC2(CCCN(Cc3ccccn3)C2)C1 (stereo not given) | - | 0 | - | 0 | 0
SMILES | NPR1 antag | GPT2 inh | Luciferase inh | HEK cytotox | 3T3 cytotox
FC(F)(F)c1cccc(-c2nccn3c(C4CN(Cc5ccc6cn[nH]c6c5)C4)ncc23)c1 | 0 | 0 | 0 | 45µM | 40µM
COc1ccc(CN2C[C@@H](F)[C@@H](OCc3nc4ccccc4o3)C2)cc1 | 0 | 0 | 0 | ? | ?
COc1ccc(NC(=O)c2c(C)oc3ccn(Cc4cccc(F)c4)c(=O)c23)c(OC)c1 | 0 | 0 | 0 | ? | ?
Cc1ncccc1-c1nc2cc(C(=O)N3CCOCC3)ccc2o1 | - | 0 | - | 0 | ?
Cc1ccc([S+](=O)([O-])N2CCC(c3nn(-c4ccc(F)cc4)c(=O)[nH]3)CC2)cc1 | 0 | 0 | 0 | ? | 0
Cc1ccc(-c2cn3c(n2)CO[C@@H](CNS(C)(=O)=O)C3)cc1 | 0 | 0 | 0 | 0 | 0
O=C1NCCOCCN(C(=O)Cc2c[nH]c3ccccc23)[C@H]2CCC[C@@H]12 | 0 | 0 | 0 | 0 | 0
O=C(NCCc1ccccc1F)C1CCc2nnc(-c3ccc(F)cc3)n21 (stereo not given) | - | 0 | - | 0 | 0
CC(=O)c1cccc(NC(=O)c2cc3c(n2C)CCN(Cc2cccc(F)c2)C3)c1 | 0 | 0 | ? | ? | 0
CC(=O)N1CCC(Nc2ncccc2-c2cc(-c3ccccc3)nc3c(C)noc23)CC1 | 0 | 0 | 0 | 100µM | ?
COC1CCN(C(=O)Cc2c[nH]c3ncc(-c4cnn(C)c4)cc23)CC1 | 0 | 0 | 0 | ? | 45µM
CC1(C(=O)NCC2CC2)CCc2cnc(Nc3ccccc3)nc21 (stereo not given) | 0 | 0 | 0 | 100µM | ?
COc1ccc(C(=O)N2CCC3(CC2)N=C(c2ccc(C)cc2)NO3)cc1 | 0 | 0 | ? | ? | 0
COc1ccc(OC)c(CNC(=O)C2(C)CCCCC(=O)N2)c1 (stereo not given) | 0 | 0 | 0 | 0 | 0
CN(C)c1ccc(-n2c(=O)c(C(=O)NCC(F)(F)F)nc3cccnc32)cc1 | - | 0 | - | 0 | 0
C[C@@H]1O[C@@H](O[C@H]2[C@H](Oc3cc(O)c(C(=O)CCc4ccc(O)cc4)c(O)c3)O[C@H](CO)[C@@H](O)[C@@H]2O)[C@H](O)[C@H](O)[C@H]1O | - | 7.1µM | - | - | -
COc1ccccc1Nc1ccnc(N2CCC(C(=O)NCCSC)CC2)n1 | - | 0 | - | ? | 39.8µM
COc1ccc(-c2ccc3c(n2)c(=O)ncn3Cc2ccccc2)cc1OC | 0 | ? | 0 | 0 | ?
Cc1ccc(-n2c(C3CCN(C(=O)c4ccc(Cl)cc4)CC3)n[nH]c2=O)cc1 | 0 | 0 | 0 | 0 | ?
Cn1ccc2c(C(=O)NCc3cccnc3)nc(-c3ccncc3)cc21 | 0 | ? | ? | ? | ?
C[S+](=O)([O-])c1ccc(-c2cc3c(ccn3Cc3ccncc3)c(N3CCOCC3)n2)cc1 | 0 | 0 | 0 | 0 | 6.31µM
O=C1OCC2(CCN(Cc3ccc4c(c3)CCO4)C2)N1Cc1ccccc1 (stereo not given) | 0 | 0 | 0 | ? | ?
Cn1cc(-c2cnc3[nH]cc(CC(=O)NCc4ccncc4)c3c2)cn1 | 0 | 0 | 0 | 0 | ?
COc1cccc([S+](=O)([O-])NC2CCN(c3ccc4nnc(-c5ccccc5)n4n3)CC2)c1 | - | - | - | 25.1µM | 14.1µM
Cc1ccc(-n2nc(C)c([C@@H]3C=C[C@@H](NCc4cccc(C#N)c4)C3)c2C)cc1Cl | ? | 0 | ? | 25.1µM | ?
O=C(NCc1cccc(Cl)c1)C1CCCN(Cc2cccc(-c3ccsc3)c2)C1 (stereo not given) | - | - | - | 31.6µM | 39.8µM
O=C1NC2(CCCN(Cc3ccccc3C(F)(F)F)C2)Oc2ccccc21 (stereo not given) | 0 | ? | 0 | 45µM | ?
COc1cc(CN2CCCCC23Cc2ccccc2CNC3=O)ccc1F (stereo not given) | - | 0 | - | ? | ?

Screening data from PubChem.
